Experimental data published in PubChem BioAssay (EPA / NIEHS).
Records with an inconclusive call do not appear. Activity calls are given as the source filed them. The calls were made as follows: active = hit-call score of the fitted dose curve at least 0.9, where 1 is the maximum; inconclusive = response in the unintended direction; inactive = score below 0.9.

The compounds below were run against rat CYP2D1, Cyp2d1 (gene 266684) (UniProt P10633) (assay: NVS_ADME_rCYP2D1: NovaScreen (NVS) CYP450-related Enzyme Activity (ADME) Assay for rat CYP2D1 (AID 2283122)).
rat CYP2D1, Cyp2d1 (gene 266684), sequence (P10633 whole entry, looked up): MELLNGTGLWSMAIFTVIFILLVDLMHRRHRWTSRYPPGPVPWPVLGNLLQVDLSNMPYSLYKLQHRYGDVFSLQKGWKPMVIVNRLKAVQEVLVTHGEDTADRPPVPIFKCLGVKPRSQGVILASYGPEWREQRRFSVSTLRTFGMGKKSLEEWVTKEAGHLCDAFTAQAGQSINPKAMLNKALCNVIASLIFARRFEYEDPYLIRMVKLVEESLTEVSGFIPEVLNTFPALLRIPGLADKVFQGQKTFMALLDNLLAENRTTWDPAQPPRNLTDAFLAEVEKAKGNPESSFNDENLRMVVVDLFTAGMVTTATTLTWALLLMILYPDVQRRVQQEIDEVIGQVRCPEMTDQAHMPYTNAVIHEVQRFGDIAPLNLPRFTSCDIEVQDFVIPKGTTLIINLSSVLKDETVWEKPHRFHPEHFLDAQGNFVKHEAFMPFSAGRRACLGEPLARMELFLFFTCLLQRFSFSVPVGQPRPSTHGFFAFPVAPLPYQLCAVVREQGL
Protocol: NVS_ADME_rCYP2D1 is a biochemical, single-readout assay that uses extracted gene-proteins in a cell-free assay. Measurements were taken 0.75 hour after chemical dosing in a 96-well plate.NVS_ADME_rCYP2D1 is one of one assay component(s) measured or calculated from the NVS_ADME_rCYP2D1 assay. It is designed to make measurements of enzyme activity, a form of enzyme reporter, as detected with fluorescence intensity signals by Fluorescence technology.Data from the assay component NVS_ADME_rCYP2D1 was analyzed into 1 assay endpoint. This assay endpoint, NVS_ADME_rCYP2D1, was analyzed in the positive analysis fitting direction relative to Acetonitrile as the negative control and baseline of activity. Using a type of enzyme reporter, loss-of-signal activity can be used to understand changes in the enzymatic activity as they relate to the gene Cyp2d1. Furthermore, this assay endpoint can be referred to as a primary readout, because this assay has produced multiple assay endpoints where this one serves a enzymatic activity function. To generalize the intended target to other relatable targets, this assay endpoint is annotated to the cyp intended target family, where the subfamily is xenobiotic metabolism.
Binding assays used specific radioligands (tritiated, iodinated) with non-radioactive competitive displacement ligands in agonist or antagonist protocols (as indicated) and various reference compounds and inhibitors to titrate specific binding to receptors and transporters. Most enzyme assays (CYPs, kinases, phosphatases, proteases, HDACs) used recombinant protein and specific substrates (fluorescence mostly, some colorimetric and radioactive) and inhibitors, followed by a biochemical separation of substrate and product. All assays for the biochemical HTS were initially run in duplicate at a single concentration (10 uM for CYP450 assays and 25 uM for all others). Assay-chemical combinations meeting a pre-defined threshold (e.g., 30% inhibition and other criteria defined below) were then run in singleton concentration-response format with maximum concentration of 20 uM for CYPs and 50 uM for all others. Each assay was run with positive and negative controls, and concurrent controls on every plate. The follow-up (secondary) screen tested active chemical-pairs in concentration series, as well as a few additional assays not tested in the primary screen, some selected negative inactives, and several cases re-run in the concentration series for confirmatory purposes.
In the case of `CCCC1COC(Cn2cncn2)(c2ccc(Cl)cc2Cl)O1` (stereo not given), the AC50 is reported as 6.88 µM (active). For `CCOC(=O)C(Cl)Cc1cc(-n2nc(C)n(C(F)F)c2=O)c(F)cc1Cl` (stereo not given), the outcome was “inactive”. In the case of `CO/C=C(/C(=O)OC)c1ccccc1Oc1cc(Oc2ccccc2C#N)ncn1`, the AC50 is reported as 5.45 µM (active). For `C=CCC1=C(C)[C@@H](OC(=O)[C@@H]2[C@@H](C=C(C)C)C2(C)C)CC1=O`, the AC50 was 1.05 µM (active). `COC(=O)N(OC)c1ccccc1COc1ccn(-c2ccc(Cl)cc2)n1` was tested, and the outcome was “inactive”. With `OC(c1ccc(Cl)cc1)(c1cncnc1)c1ccccc1Cl` (stereo not given) the AC50 was 7.23 µM (active). In the case of `CC1COC(Cn2cncn2)(c2ccc(Oc3ccc(Cl)cc3)cc2Cl)O1` (stereo not given), the AC50 is reported as 0.685 µM (active). In the case of `CCOP(=S)(OCC)SCn1c(=O)oc2cc(Cl)ccc21`, the AC50 is reported as 7.17 µM (active). `Cc1ccc(-c2c(Cl)nc(C#N)n2S(=O)(=O)N(C)C)cc1` was tested, and the AC50 was 13 µM (active). For `O=C(Nc1ccccc1)Nc1ccnc(Cl)c1`, the AC50 was 10 µM (active).
